In the supplement of paper PMC6555819:

Experiments:
Assay in all cases: PBM binding z-score (relative to random genomic background probes); higher = stronger binding; sequences stand for … in GC…GCGATTGACAGCGTAGAATGAAGG
[1] = test system: FXR:RXRa (NR concentration 270 nM, RXRa partner concentration 90 nM)
Summary of the method: (§1)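 Antibodies against each partner of ligand-free nuclear receptor dimers (one per run) detected binding on custom Agilent 4×180K protein-binding microarrays after 1 h incubation. The double-stranded probes had 34-nt variable regions carrying direct-repeat seeds, single-nucleotide variants, half-site ablations and random human genomic background sequences. Binding z-scores, from regression-normalized fluorescence, use the random background probes as reference.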

[2] = test system: LXRa:RXRa (NR concentration 270 nM, RXRa partner concentration 90 nM)
Summary of the method: as §1

[3] = test system: LXRa homodimer (NR concentration 270 nM)
Summary of the method: as §1

[4] = test system: LXRb:RXRa (NR concentration 270 nM, RXRa partner concentration 90 nM)
Summary of the method: as §1

[5] = test system: LXRb homodimer (NR concentration 270 nM)
Summary of the method: as §1

[6] = test system: PPARa:RXRa (NR concentration 270 nM, RXRa partner concentration 90 nM)
Summary of the method: as §1

[7] = test system: PPARg:RXRa (NR concentration 180 nM, RXRa partner concentration 90 nM)
Summary of the method: as §1

[8] = test system: PPARg:RXRa 270nM:90nM, anti-RXR (NR concentration 270 nM, RXRa partner concentration 90 nM)
Summary of the method: as §1

[9] = test system: PPARg:RXRa 30nM:10nM, anti-RXR (NR concentration 30 nM, RXRa partner concentration 10 nM)
Summary of the method: as §1

[10] = test system: PPARg:RXRa 90nM:30nM, anti-RXR (NR concentration 90 nM, RXRa partner concentration 30 nM)
Summary of the method: as §1

[11] = test system: PPARg:RXRa DBDmut IVT, anti-RXR (DBD mutation: RXRa K156A/R161A, NR concentration 270 nM, RXRa partner concentration 90 nM)
Summary of the method: as §1

[12] = test system: PPARg:RXRa IVT, anti-PPARg (NR concentration 270 nM, RXRa partner concentration 90 nM)
Summary of the method: as §1

[13] = test system: PPARg DBDmut:RXRa IVT, anti-PPARg (DBD mutation: PPARg1 K132A/R137A, NR concentration 270 nM, RXRa partner concentration 90 nM)
Summary of the method: as §1

[14] = test system: PPARg DBDmut IVT, anti-PPARg (DBD mutation: PPARg1 K132A/R137A, NR concentration 270 nM)
Summary of the method: as §1

[15] = test system: PPARg homodimer (NR concentration 180 nM)
Summary of the method: as §1

[16] = test system: PXR:RXRa (NR concentration 270 nM, RXRa partner concentration 90 nM)
Summary of the method: as §1

[17] = test system: PXR homodimer (NR concentration 270 nM)
Summary of the method: as §1

[18] = test system: RARa:RXR (NR concentration 270 nM, RXRa partner concentration 90 nM)
Summary of the method: as §1

[19] = test system: RARa homodimer (NR concentration 270 nM)
Summary of the method: as §1

[20] = test system: RARb:RXRa (NR concentration 270 nM, RXRa partner concentration 90 nM)
Summary of the method: as §1

Sequence	PBM binding z-score [1]	PBM binding z-score [2]	PBM binding z-score [3]	PBM binding z-score [4]	PBM binding z-score [5]	PBM binding z-score [6]	PBM binding z-score [7]	PBM binding z-score [8]	PBM binding z-score [9]	PBM binding z-score [10]	PBM binding z-score [11]	PBM binding z-score [12]	PBM binding z-score [13]	PBM binding z-score [14]	PBM binding z-score [15]	PBM binding z-score [16]	PBM binding z-score [17]	PBM binding z-score [18]	PBM binding z-score [19]	PBM binding z-score [20]
TGAATGAGGTTATAAGATCAGGGATCGTTGCAAA	1.25	1.28	-0.202	0.676	-0.353	2.81	1.56	2.12	0.946	1.28	0.979	1.86	1.31	0.477	0.305	0.783	0.0722	1.24	0.256	0.862
CCTACTGGGCCACGAAAAGTCATTGATTCAGTGA	-0.198	-0.0823	-0.286	-0.375	-0.772	0.98	1.63	1.67	0.153	0.689	5.95	5.51	-0.0211	-0.417	0.0392	-0.419	-0.579	-0.211	-0.346	0.629
TAGCCTAGGTCAGATCGGGCCAGAATACGCTATA	1.65	1.06	-0.312	0.942	-0.714	1.79	0.869	0.835	-0.187	0.398	0.095	1.57	-0.542	-0.739	0.124	0.946	-0.549	1.87	-0.627	2.93
ATCGAAAGGGCGAGGTGAGTATAGAGAAAGGGAA	0.707	0.563	-0.0358	0.463	0.173	1.38	0.612	0.445	0.457	0.394	-0.0167	0.793	0.764	0.945	0.793	0.415	0.345	0.69	0.319	2.09
ATCTCTAGGTAAAAGTTCAGTGTATCCCGAGGAT	0.805	1.47	1.82	1.14	0.968	4.08	7.71	8.23	7.05	9.47	2.32	3.71	1.69	1.72	1.66	2.25	2.23	1.53	1.59	2.5
TCTAGTAGATCAATAGAGGTTAAGAAAGTGCGCT	0.905	3.79	0.28	1.96	-0.599	1.98	0.362	1.7	2.76	2.4	1.7	0.843	-0.106	0.138	0.0842	3.18	0.411	1.81	0.23	0.908
CTCGAAAGGTCGGTTGAGGTGATTATACGGATAA	2.6	1.84	-0.0507	1.68	-0.13	2.79	0.571	1.14	0.341	0.688	0.246	0.642	0.351	0.785	1.2	3.74	0.3	2.2	0.287	2.85
